# Assay results taken from PubChem BioAssay (NCATS).
# Unmarked numbers belong to inactive results. Inconclusive results are not listed. Where a call stands in place of a potency, no number is given. The source made the active and inactive calls. Unless noted, calls come from the whole dose curve; as a rule, active = well fitted curve in the direction sought with a large enough effect; inconclusive = small, poorly fitted or top-dose-only effect, or another doubt; inactive = no such curve, though single readings can be large; an effect the other way counts as inactive or inconclusive.
# Columns and labels:
# [1] = S16 Schwann cell viability assay (CellTiter-Glo assay) (AID 624031); note: nearly all actives have a fitted effect of over 70% in size; note: potency is the fitted concentration of half-maximal effect
# Summary of the method: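 Parental S16 cells, 24 h compound, 37 °C. ATP-luminescence viability; DMSO = 0% activity, empty wells as reference; curves classified by fit quality and efficacy.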
# [2] = S16 Schwann cell PMP22 intronic element firefly luciferase assay (AID 624032); note: nearly all actives have a fitted effect of over 30% in size; note: potency is the fitted concentration of half-maximal effect
# Summary of the method: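 Rat S16 Schwann cells stably carrying firefly luciferase driven by a PMP22 intronic element, in 10% FBS, treated 24 h at 37 C. ONE-Glo luminescence normalized to PTC124 control and DMSO (0%); curves classed by r2, magnitude and activity.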
# [3] = S16 Schwann cell PMP22 intronic element beta-lactamase assay (AID 624044; calls by dose curve; note: nearly all actives have a fitted effect of over 15% in size; note: potency is the fitted concentration of half-maximal effect)
# Summary of the method: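 Rat S16 Schwann cells with beta-Lac driven by a PMP22 intronic element, compound-treated 24 h at 37 °C. LiveBLAzer FRET B/G read: 460 nm normalized to potassium clavulanate vs DMSO; 535 nm FRET as viability; concentration-effect curves classified.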
# [4] = qHTS assay for small molecule agonists of the antioxidant response element (ARE) signaling pathway (AID 651741; active = well fitted activation curve with a large enough effect in the signal ratio; the % refers to the signal ratio)
# Summary of the method: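 CellSensor ARE-bla HepG2 cells (2,000/well) carrying ARE-driven beta-lactamase, exposed 16 h at 37 C. LiveBLAzer B/G FRET substrate added for 2 h at room temperature; fluorescence intensity read.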
# [5] = qHTS assay for small molecule activators of the p53 signaling pathway (AID 651743; active = well fitted activation curve with a large enough effect in the signal ratio, not every such curve was filed as active; the % refers to the signal ratio; note: series mostly up to about 92 µM); conditions: HCT-116 p53RE-bla, beta-lactamase FRET ratio, 16 h; activation: active compounds read high
# Summary of the method: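 p53RE-bla HCT-116 cells carrying a beta-lactamase reporter under p53 response elements were exposed to compounds for 16 hours at 37 C. Reporter activity read as fluorescence after 2 hours at room temperature with LiveBLAzer B/G FRET substrate.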
# [6] = target: Glutaminase kidney isoform, mitochondrial (Homo sapiens) (UniProt O94925); assay: qHTS for Inhibitors of Glutaminase (GLS): LOPAC Validation (AID 624146);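 note: glutamate product detected by oxidase and peroxidase coupled Amplex red fluorescence gain; series mostly up to about 46 µM; nearly all actives have a fitted effect of over 60% in size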
# Summary of the method: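 Two-point fluorescence kinetic (t0, 30 min RT) for hKGA; glutamate detected via glutamate oxidase–HRP–Amplex Red. Substrate: 1 mM L-glutamine solution; buffer 45 mM KH2PO4, pH 8.2.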
# [7] = qHTS of Trypanosoma Brucei Inhibitors: LOPAC Validation (AID 624147)
# Summary of the method: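 Readout: single end-point luminescence (Kinase-Glo Plus, 10 min). Reaction conditions were TbPYK/substrate plus 130 uM ADP, 45 min at RT, pH 7.2 TEA buffer. No-enzyme wells served as controls, and data were normalized before concentration-response fitting.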
# [8] = target: Glucagon-like peptide 1 receptor (Homo sapiens) (UniProt P43220); assay: qHTS of GLP-1 Receptor Agonists: LOPAC Validation (AID 624148);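 note: higher luminescence signal means agonism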
# Summary of the method: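 HEK293 cells stably co-expressing GLP-1R and a cAMP-responsive luciferase reporter, plated 12 hours before compound, then incubated 4-6 hr at 37 deg C. Luminescence read 12 min after detection reagent.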
# [9] = qHTS of Nrf2 Activators: LOPAC Validation (AID 624149)
# Summary of the method: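 AREc32_Fluc cells, 1000/well in OPTI-MEM with 5% FBS, grown overnight, then exposed to compounds for 24 hr at 37 deg C, 5% CO2. ARE-driven firefly luciferase read by Steady-Glo luminescence after 30 min at RT.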
# Glutaminase kidney isoform, mitochondrial (Homo sapiens), sequence (O94925 whole entry, looked up, canonical isoform): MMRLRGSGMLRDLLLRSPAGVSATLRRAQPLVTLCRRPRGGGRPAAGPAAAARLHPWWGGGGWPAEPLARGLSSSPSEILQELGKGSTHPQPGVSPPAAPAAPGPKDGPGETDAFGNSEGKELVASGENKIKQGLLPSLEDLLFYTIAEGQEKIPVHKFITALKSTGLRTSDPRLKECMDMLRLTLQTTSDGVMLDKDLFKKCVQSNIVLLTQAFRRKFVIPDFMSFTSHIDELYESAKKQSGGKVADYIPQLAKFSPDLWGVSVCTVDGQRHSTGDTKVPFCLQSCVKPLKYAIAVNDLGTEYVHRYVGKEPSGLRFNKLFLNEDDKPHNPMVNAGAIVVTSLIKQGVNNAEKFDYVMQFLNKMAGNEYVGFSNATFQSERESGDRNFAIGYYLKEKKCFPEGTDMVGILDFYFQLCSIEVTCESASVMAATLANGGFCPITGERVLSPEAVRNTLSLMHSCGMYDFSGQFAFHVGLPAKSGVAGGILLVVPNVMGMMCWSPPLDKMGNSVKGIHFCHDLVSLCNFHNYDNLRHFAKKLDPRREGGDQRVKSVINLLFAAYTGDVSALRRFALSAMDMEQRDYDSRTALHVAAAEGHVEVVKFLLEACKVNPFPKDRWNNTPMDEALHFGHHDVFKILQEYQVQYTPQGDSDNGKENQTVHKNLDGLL
# Glucagon-like peptide 1 receptor (Homo sapiens), sequence (P43220 whole entry, looked up): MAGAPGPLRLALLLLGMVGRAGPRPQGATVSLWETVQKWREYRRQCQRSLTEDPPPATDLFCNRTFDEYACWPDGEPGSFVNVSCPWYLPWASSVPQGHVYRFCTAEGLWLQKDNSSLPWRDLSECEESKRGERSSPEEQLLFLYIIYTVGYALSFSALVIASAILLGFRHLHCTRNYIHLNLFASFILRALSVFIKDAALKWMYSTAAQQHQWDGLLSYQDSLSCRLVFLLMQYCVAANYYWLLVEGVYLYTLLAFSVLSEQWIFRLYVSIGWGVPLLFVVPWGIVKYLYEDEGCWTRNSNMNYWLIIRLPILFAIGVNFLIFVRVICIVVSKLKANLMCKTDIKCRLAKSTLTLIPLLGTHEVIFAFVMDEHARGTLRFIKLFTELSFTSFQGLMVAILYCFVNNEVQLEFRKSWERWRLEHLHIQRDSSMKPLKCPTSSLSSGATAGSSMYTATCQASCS
structure (smiles),measurement,setting,value
CC(=O)O[C@H]1C[C@@H]2CC[C@@H]3[C@H](CC[C@@]4(C)[C@H]3C[C@H]([N+]3(C)CCCCC3)[C@@H]4OC(C)=O)[C@@]2(C)C[C@@H]1N1CCCCC1,Potency,[1],inactive
same,Potency,[2],inactive
CC1=C(C(=O)O)N2C(=O)[C@@H](NC(=O)[C@H](N)c3ccccc3)[C@H]2SC1,Potency,[1],inactive
same,Potency,[2],inactive
CNCCc1ccccn1,Potency,[1],inactive
same,Potency,[2],inactive
Cc1nc(-c2ccc(Cl)cc2)oc1COC(C)(C)C(=O)O,Potency,[1],inactive
same,Potency,[2],inactive
CC[N+](C)(CC)CCOC(=O)C(O)(c1ccccc1)C1CCCCC1 (stereo unspecified),Potency,[1],inactive
same,Potency,[2],inactive
Cc1ccc(S(=O)(=O)NC(=O)NC2CCCC2)cc1,Potency,[1],inactive
same,Potency,[2],inactive
C[N+]1(C)CCC(=C(c2ccccc2)c2ccccc2)CC1,Potency,[1],inactive
same,Potency,[2],inactive
CCN1/C(=C/C=C/c2sc3ccccc3[n+]2CC)Sc2ccccc21,Potency,[1],4.05 µM (active)
same,Potency,[2],2.03 µM (active)
COc1cc(C)nc(-n2nc(C)cc2OC)n1,Potency,[1],inactive
same,Potency,[2],inactive
CC(=O)Oc1ccc(C)cc1,Potency,[1],inactive
same,Potency,[2],inactive
COc1ccc2c(c1)c1c3n2CCN(C)C3=NCC1,Potency,[1],inactive
same,Potency,[2],inactive
COc1ccc(CN(CCN(C)C)c2ncccn2)cc1,Potency,[1],inactive
same,Potency,[2],inactive
NS(=O)(=O)c1cc(C(=O)O)cc(N2CCCC2)c1Oc1ccccc1,Potency,[1],inactive
same,Potency,[2],inactive
O=C(O)CCC(=O)Nc1ccc(S(=O)(=O)Nc2nccs2)cc1,Potency,[1],inactive
same,Potency,[2],inactive
CCOC(=O)c1c(N)sc2c1CCN(Cc1ccccc1)C2,Potency,[1],inactive
same,Potency,[2],36.1 µM (active)
O=S(c1cc(Cl)cc(Cl)c1O)c1cc(Cl)cc(Cl)c1O,Potency,[1],inactive
same,Potency,[2],inactive
NS(=O)(=O)c1ccc(Cl)c(S(N)(=O)=O)c1,Potency,[1],inactive
same,Potency,[2],inactive
CCN(CC)CCNC(=O)COc1ccc(OC)cc1,Potency,[1],inactive
same,Potency,[2],inactive
O=C(O)CCc1nc2ccccc2[nH]1,Potency,[1],inactive
same,Potency,[2],inactive
OCc1ccccn1,Potency,[1],inactive
same,Potency,[2],inactive
Cc1cc(C)cc(OCC2CNC(=O)O2)c1 (stereo unspecified),Potency,[1],inactive
same,Potency,[2],inactive
N=C(N)N1CCc2ccccc2C1,Potency,[1],inactive
same,Potency,[2],inactive
OC1C(O)C(O)C(O)C(O)C1O (stereo unspecified),Potency,[1],inactive
same,Potency,[2],inactive
CCC(C(=O)OCCOCCN(CC)CC)c1ccccc1 (stereo unspecified),Potency,[1],inactive
same,Potency,[2],inactive
Nc1ccc(C(=O)NCC(=O)O)cc1,Potency,[1],inactive
same,Potency,[2],inactive
O=C(CCCN1CC=C(n2c(=O)[nH]c3ccccc32)CC1)c1ccc(F)cc1,Potency,[1],inactive
same,Potency,[2],inactive
CC(C)(C)NC[C@H](O)COc1cccc2c1CCCC2=O,Potency,[1],inactive
same,Potency,[2],inactive
CC(C)Cc1ccc(CC(=O)O)cc1,Potency,[1],inactive
same,Potency,[2],inactive
Nc1ccc(S(=O)(=O)NCc2ccccc2)cc1,Potency,[1],inactive
same,Potency,[2],inactive
same,Potency,[3],inactive
COc1ccc(/C=N/NC(=O)c2ccncc2)cc1OC,Potency,[1],inactive
same,Potency,[2],inactive
same,Potency,[3],inactive
FC(F)(F)C(F)(F)C(F)(F)C(F)(F)C(F)(F)C(F)(F)C(F)(F)C(F)(F)Br,Potency,[1],inactive
same,Potency,[2],inactive
same,Potency,[3],inactive
CN1CCC(OC(c2ccccc2)c2ccccc2)CC1,Potency,[1],inactive
same,Potency,[2],inactive
same,Potency,[3],inactive
OC(C#CCN1CCCC1)(c1ccccc1)c1ccccc1,Potency,[1],inactive
same,Potency,[2],inactive
same,Potency,[3],inactive
Cc1cc2c(OCC(CNC(C)(C)C)OC(=O)c3ccccc3)cccc2[nH]1 (stereo unspecified),Potency,[1],inactive
same,Potency,[2],18.1 µM (active)
same,Potency,[3],inactive
Cc1ccc(O)c([C@H](CCN(C(C)C)C(C)C)c2ccccc2)c1,Potency,[1],inactive
same,Potency,[2],inactive
same,Potency,[3],inactive
Nc1ccc(S(=O)(=O)Nc2cnc3ccccc3n2)cc1,Potency,[1],inactive
same,Potency,[2],inactive
same,Potency,[3],inactive
C[C@@H](O)[C@H]1C(=O)N2C(C(=O)O)=C(S[C@@H]3CN[C@H](CNS(N)(=O)=O)C3)[C@H](C)[C@H]12,Potency,[1],inactive
same,Potency,[2],inactive
same,Potency,[3],inactive
O=C(c1ccc(F)cc1)C1CCN(CCn2c(=S)[nH]c3ccccc3c2=O)CC1,Potency,[1],inactive
same,Potency,[2],inactive
same,Potency,[3],inactive
CC(=O)Nc1ncc([N+](=O)[O-])s1,Potency,[1],inactive
same,Potency,[2],inactive
same,Potency,[3],inactive
C#C[C@]1(O)CC[C@H]2[C@@H]3CCc4cc(OC)ccc4[C@H]3CC[C@@]21C,Potency,[1],inactive
same,Potency,[2],inactive
same,Potency,[3],inactive
COc1ccc(C(=O)c2ccccc2O)c(O)c1,Potency,[1],inactive
same,Potency,[2],inactive
same,Potency,[3],inactive
O[C@@H](c1cc(C(F)(F)F)nc2c(C(F)(F)F)cccc12)[C@H]1CCCCN1,Potency,[1],28.7 µM (active)
same,Potency,[2],36.1 µM (active)
CC(=O)OC[C@H]1O[C@@H](n2ncc(=O)[nH]c2=O)[C@H](OC(C)=O)[C@@H]1OC(C)=O,Potency,[1],inactive
same,Potency,[2],inactive
same,Potency,[3],9.99 µM (active)
CCCCCN=C(N)N/N=C/c1c[nH]c2ccc(OC)cc12,Potency,[1],inactive
same,Potency,[2],inactive
same,Potency,[3],inactive
Oc1ccccc1C=NCc1ccccc1,Potency,[1],inactive
same,Potency,[2],inactive
Cc1ccccc1OCC(O)CO (stereo unspecified),Potency,[1],inactive
same,Potency,[2],inactive
same,Potency,[3],inactive
OCCOCCN1CCN(C2=Nc3ccccc3Sc3ccccc32)CC1,Potency,[1],inactive
same,Potency,[2],inactive
same,Potency,[3],inactive
CC(=O)NCCCCCC(=O)O,Potency,[1],inactive
same,Potency,[2],inactive
O=S(=O)(O)c1ccc(O)cc1,Potency,[1],inactive
same,Potency,[2],inactive
N/C(=N\N=C\c1ccc(Cl)cc1)N/N=C/c1ccc(Cl)cc1,Potency,[1],inactive
same,Potency,[2],inactive
same,Potency,[3],inactive
CCCCc1cc2ccccc2c(OCCN(C)C)n1,Potency,[1],inactive
same,Potency,[2],inactive
same,Potency,[3],inactive
C/C=C/C=N/NC(=O)c1ccncc1,Potency,[1],inactive
same,Potency,[2],inactive
same,Potency,[3],inactive
CN1CCN(C2=Nc3cc(F)ccc3Cc3ccccc32)CC1,Potency,[1],inactive
same,Potency,[2],inactive
same,Potency,[3],inactive
FC1(F)C(F)(F)C(F)(F)C2(F)C(F)(F)C(F)(F)C(F)(F)C(F)(F)C2(F)C1(F)F (stereo unspecified),Potency,[1],inactive
same,Potency,[2],inactive
COc1ccc(-c2cc(C(F)F)nn2-c2ccc(S(N)(=O)=O)cc2)cc1F,Potency,[1],inactive
same,Potency,[2],inactive
same,Potency,[3],inactive
CCCCN=C(N)N=C(N)N,Potency,[1],inactive
same,Potency,[2],inactive
same,Potency,[3],inactive
CCCc1ncc(C[n+]2ccccc2C)c(N)n1,Potency,[1],inactive
same,Potency,[2],inactive
O=C(O)P(=O)(O)O,Potency,[1],inactive
same,Potency,[2],inactive
same,Potency,[3],inactive
C#C[C@]1(O)CC[C@H]2[C@@H]3CCC4=CC(=O)CC[C@@H]4[C@H]3CC[C@@]21CC,Potency,[1],inactive
same,Potency,[2],20.3 µM (active)
same,Potency,[3],inactive
O=C(O)C1(C(=O)O)CCC1.[NH2-].[NH2-].[Pt+2],Potency,[1],inactive
same,Potency,[2],inactive
same,Potency,[3],inactive
CC(C)Nc1cccnc1N1CCN(C(=O)c2cc3cc(NS(C)(=O)=O)ccc3[nH]2)CC1,Potency,[1],inactive
same,Potency,[2],14.4 µM (active)
same,Potency,[3],inactive
Clc1cccc(C(c2ccc3nc[nH]c3c2)n2ccnc2)c1 (stereo unspecified),Potency,[1],inactive
same,Potency,[2],inactive
same,Potency,[3],inactive
CCNC(=O)NCc1cccc(Cl)c1,Potency,[1],inactive
same,Potency,[2],inactive
same,Potency,[3],inactive
CCN(CC)CCNc1ccc(CO)c2sc3ccccc3c(=O)c12,Potency,[1],inactive
same,Potency,[2],1.61 µM (active)
same,Potency,[3],11.2 µM (active)
Nc1nc(N)c(-c2ccccc2)s1,Potency,[1],inactive
same,Potency,[2],inactive
same,Potency,[3],inactive
CCOc1ccccc1OCCN[C@H](C)Cc1ccc(OC)c(S(N)(=O)=O)c1,Potency,[1],inactive
same,Potency,[2],inactive
same,Potency,[3],inactive
NC(=O)C1(N2CCCCC2)CCN(CCCC(=O)c2ccc(F)cc2)CC1,Potency,[1],inactive
same,Potency,[2],inactive
same,Potency,[3],inactive
CCOc1ccccc1C(N)=O,Potency,[1],inactive
same,Potency,[2],inactive
same,Potency,[4],inactive
same,activation,[5],1.59%
NC(N)=NCc1cccc(I)c1,Potency,[1],inactive
same,Potency,[2],inactive
same,Potency,[3],inactive
same,outcome,[6],inactive
same,outcome,[7],inactive
same,outcome,[8],inactive
same,outcome,[9],inactive
O=C(O)C(Cc1cc(I)c(O)c(I)c1)c1ccccc1 (stereo unspecified),Potency,[1],inactive
same,Potency,[2],inactive
same,Potency,[3],inactive
